# Compounds with a hit are over-represented: about 12% of the library has one in this group of screens.
# Pf growth 48h – inhibits P. falciparum growth in the first generation, 48 h | P. falciparum luciferase growth in erythrocytes, 48 h | Potency, µM (doses to about 28.7 µM), most hits filed as inhibitors | 5.9% of 310,000 active | AID 504832
#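 Parasite viability was followed by luminescence of a genomically integrated firefly luciferase. Cultures held 0.1% parasitemia at 2% hematocrit (final), incubated under 5% CO2 at 37 C.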
# Pf growth 96h – P. falciparum growth inhibition at 96 hours. P. falciparum luciferase reporter growth, 96 h. Potency, µM (series often up to 28.7 µM), actives largely listed as inhibitors. 6.9% of 320,000 active. AID 504834
#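 96 h incubation, 37 C, 5% CO2, of luciferase-reporter P. falciparum-infected RBCs (2% hematocrit, 0.05% parasitemia final) with test compounds; endpoint luminescence.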
# Sm TGR block – blocks Schistosoma mansoni thioredoxin glutathione reductase; Potency, µM (series often up to 114 µM), usual class: inhibitors; 3% of 360,000 active; AID 485364; purified TGR, DTNB reduction, TNB absorbance 405 nm; further: nearly all actives have a fitted effect of over 60% in size
#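 Kinetic colorimetric format: TGR-catalysed, NADPH-driven DTNB reduction monitored via TNB absorbance. Enzyme dispensed at 20 nM; compound exposure 15 min at room temperature before reaction start.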
# SARS PLpro yeast – inhibitors of SARS-CoV papain-like protease in yeast. 0.19% of 330,000 active. S. cerevisiae expressing SARS-CoV PLpro, growth rescue. Potency, µM (series often up to 32.9 µM), most hits filed as activators; calls by dose curve; further: nearly all actives have a fitted effect of over 55% in size
# Hits are given with their value; – = inactive; ? = inconclusive; · = not tested or not shown; [ ] = dose if it differs, or a comment. Unless noted, the call rests on the fitted dose curve; in most records, active means well fitted curve in the direction sought with a large enough effect; inconclusive means small, poorly fitted or top-dose-only effect, or another doubt; inactive means no such curve, though single readings can be large; an effect the other way counts as inactive or inconclusive.
SMILES,Pf growth 48h,Pf growth 96h,Sm TGR block,SARS PLpro yeast
O=C(Nc1ccncc1)Nc1cccc(Cl)c1,1.5µM,–,–,–
CCC(C)n1c(=N)c(C(=O)NC2CCCCC2)cc2c(=O)n3cc(C)ccc3nc21 (stereo unspecified),·,·,–,·
Cc1cc(F)ccc1NC(=O)C1CCCN(C(=O)c2cnn(-c3ccccc3)c2-n2cccc2)C1 (stereo unspecified),·,·,–,·
O=C(Cc1ccccc1)Nc1nnc(-c2ccco2)s1,–,?,?,–
O=C(COc1ccc(-n2cnnn2)cc1)Nc1ccc(F)c(F)c1,·,·,·,–
COC(=O)CNC(=O)c1cccc(-c2ccc(OC)cc2)c1,–,2.3µM,·,–
COCC(=O)n1nc(-c2ccc(Cl)cc2)nc1NCc1ccc(F)cc1,·,2.9µM,–,–
O=C(N/N=C/c1cc(Br)c(Br)o1)c1cccnc1,–,13.1µM,28.2µM,–
COC(=O)c1c(NC(=O)CCCOc2ccccc2C)sc2c1CCC2,·,·,–,·
COC(=O)c1[nH]c2ccccc2c1NC(=O)/C=C/c1ccc2c(c1)OCO2,–,–,–,–
CCCc1nc2c(=O)[nH]c3ccccc3c2o1,?,–,–,–
COc1ccc(C2c3ccc(O)cc3Oc3ncn(CCN4CCOCC4)c(=N)c32)cc1OC (stereo unspecified),?,?,–,–
COc1ccc(C(=O)N/N=C/c2ccc(OC)c(CN3CCc4cc(OC)c(OC)cc4C3C)c2)cc1 (stereo unspecified),9.28µM,–,–,–
CC1=C(C(=O)Nc2cccc(C(=O)NC3CCCCC3C)c2)SCCO1 (stereo unspecified),–,9.3µM,–,–
COc1ccc(C)cc1S(=O)(=O)NNc1nc(C)cc(C)n1,·,·,·,–
COc1cc(NC(=O)Cn2ncc(Cl)c(Cl)c2=O)c(C)cc1[N+](=O)[O-],–,–,39.8µM,–
O=[N+]([O-])c1ccc2nc(NS(=O)(=O)c3ccc(F)cc3)sc2c1,–,–,–,–
COc1ccc(N2CCN(CCNS(=O)(=O)c3ccc(C)cc3)CC2)cc1,–,–,–,–
CC(NC(=O)c1ccccc1)C(=O)OCn1nnc2ccccc2c1=O (stereo unspecified),–,?,–,–
Oc1ccccc1C1CCCCC1c1ccccc1 (stereo unspecified),7.4µM,?,–,–
COc1ccc(N2CCN(CC(=O)c3ccc(Cl)cc3)CC2)cc1,?,?,11.2µM,–
O=c1ccc(-c2ccc(S(=O)(=O)NCC3CCN(Cc4cccc(F)c4)CC3)s2)n[nH]1,5.22µM,?,–,–
COc1ccc(C(=O)NC2CCCc3c2cnn3-c2cccc(C)c2C)o1 (stereo unspecified),?,–,–,–
Cc1ccc2c3c1C(=O)C(=O)N3C(C)(C)CC2C (stereo unspecified),–,–,–,–
CCc1ccc(NC(=O)NCCN2CCc3ccccc3C2)cc1,–,2.08µM,–,–
SMILES,Pf growth 48h,Pf growth 96h,Sm TGR block,SARS PLpro yeast
Cc1cc([N+](=O)[O-])nn1CC(=O)NCc1cccs1,–,8.28µM,–,–
O=C(Nc1ccc(S(=O)(=O)N2CCOCC2)cc1)c1cccc(Br)c1,–,–,–,–
COc1ccccc1CNC(=O)c1cn(C)c2ccc(S(=O)(=O)N3CCC(C)CC3)cc2c1=O,·,·,–,·
O=C1CNC(c2ccccc2Cl)c2cc(Br)ccc2N1 (stereo unspecified),–,4.7µM,–,–
CCCCCOc1ccc(C)cc1CN(CCCl)CCCl,?,?,11µM,–
COc1ccc(Nc2nc3ccc(C)cc3nc2-n2nc(C)cc2C)cc1Cl,·,·,–,·
CCCC(=O)Nc1nnc(SCc2cc(=O)c3ccc(C)cc3[nH]2)s1,·,·,–,·
Cc1ccc(-c2cc(C(=O)N3CCN(c4ncccn4)CC3)c3ccccc3n2)cc1,?,–,–,–
O=C(CN(c1ccc(Cl)c(C(F)(F)F)c1)S(=O)(=O)c1ccccc1)N1CCc2ccccc2C1,·,·,–,·
CC1CCCCN1C(=O)Cn1cc(C=C2C(=O)N(C)C(=O)N(C)C2=O)c2ccccc21 (stereo unspecified),–,–,–,–
O=C(NCC(=O)N1CCN(c2ccccc2)CC1)c1cccs1,–,–,–,–
COc1ccc(OCC(=O)Nc2nc(-c3ccc(Br)cc3)ns2)cc1,·,·,–,·
CC(C)(C)OC(=O)NCc1ccc(NC(=O)c2nc[nH]c2C(=O)N[C@@H](Cc2ccccc2)C(=O)OCc2ccccc2)cc1,8.28µM,4.15µM,–,–
Cc1ccc(-c2nc(NC(=O)c3ccc(S(=O)(=O)N(CCC#N)CCC#N)cc3)sc2-c2ccccc2)cc1,–,12µM,–,–
O=S(=O)(c1ccccc1)c1nnn2c1nc(NC1CCN(Cc3ccccc3)CC1)c1cc(Cl)ccc12,0.657µM,–,–,–
Clc1ccccc1C1=CC(c2ccco2)n2ncnc2N1 (stereo unspecified),–,–,12.6µM,–
COc1ccc(OCCCC(=O)NC(C)c2ccccc2)cc1 (stereo unspecified),·,9.28µM,–,–
Cc1ccc2[nH]c3c(c2c1)CN(C(=O)CN1CCSCC1)CC3,?,–,–,–
Cc1ccc(-c2nc3c(c(SCC(=O)N4CCOCC4)n2)Cc2c(CO)cnc(C)c2O3)cc1,7.38µM,–,35.5µM,–
Cc1cc(Cl)ccc1NC(=S)NCCN1CCOCC1,–,5.2µM,–,–
Cc1cc(C(F)(F)F)c2c(=O)[nH]c(=O)n(Cc3ccccc3)c2n1,–,?,–,–
Cc1ccc(N2CC(C(=O)Nc3nc4ccc(S(C)(=O)=O)cc4s3)CC2=O)cc1C (stereo unspecified),–,–,–,–
C=CCN(CC=C)C(=O)C1CCN(S(=O)(=O)c2ccc(N3CCCC3=O)cc2)CC1,–,7.38µM,–,–
COc1ccc(C(C(=O)NC2CCCC2)N(C(=O)c2ccoc2C)c2cc(C)cc(C)c2)cc1 (stereo unspecified),–,?,–,–
Cc1ccc(NC(=O)c2oc3ccc(S(=O)(=O)N(C)C4CCCCC4)cc3c2C)c(C)c1,·,·,–,·
SMILES,Pf growth 48h,Pf growth 96h,Sm TGR block,SARS PLpro yeast
CCN1c2ccccc2-c2nc3ccccc3n2C1c1cccs1 (stereo unspecified),8.28µM,3.7µM,–,–
COc1ccc(CCNC(=O)Cn2nc(C(=O)O)c3ccccc3c2=O)cc1OC,–,–,–,–
CCOc1ccc2nc(C)cc(C(=O)O)c2c1,–,?,–,–
COc1ccc2oc(C(=O)Nc3ccc(S(=O)(=O)N(C)C4CCN(C)CC4)cc3)c(C)c2c1,5.9µM,?,–,–
O=C(O)c1cc2ccc3cccc4ccc(c1)c2c34,·,–,–,–
FC(F)(F)c1cnc(-c2cnc(-c3ccccn3)nc2)c(Cl)c1,–,6.6µM,–,–
CC1CCCCN1CC(=O)c1ccc2cc[nH]c2c1 (stereo unspecified),·,–,8.9µM,–

# Screening results as filed in PubChem.
